Experimental data reported in PubChem BioAssay (NCI).
This is part of a sample that, as a whole, favours compounds with a hit. Of some 83,000 tested, about 20% had one in any assay.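 96-well plates, one dose, 48 hours. Percent growth reported; active if below 10.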 Values without a mark were called inactive. Calls of active or inactive are those of the source.

Key:
Assay in all cases: NCI-60 one-dose screen, 48 h (100 = growth as untreated, 0 = no growth, -100 = all killed)
Details in all cases: 10 µM
HCT-15 colon = tested on: HCT-15 colon
HT29 colon = tested on: HT29 colon
SNB-75 CNS = tested on: SNB-75 CNS
SNB-19 CNS = tested on: SNB-19 CNS
PC-3 prostate = tested on: PC-3 prostate
SK-MEL-5 melanoma = tested on: SK-MEL-5 melanoma
UACC-62 melanoma = tested on: UACC-62 melanoma
LOX IMVI melanoma = tested on: LOX IMVI melanoma
SK-MEL-28 melanoma = tested on: SK-MEL-28 melanoma
U251 CNS = tested on: U251 CNS

Compound	growth (HCT-15 colon)	growth (HT29 colon)	growth (SNB-75 CNS)	growth (SNB-19 CNS)	growth (PC-3 prostate)	growth (SK-MEL-5 melanoma)	growth (UACC-62 melanoma)	growth (LOX IMVI melanoma)	growth (SK-MEL-28 melanoma)	growth (U251 CNS)
CCCCCCCCCCSC(=N)N (tested in a mixture with another compound)	12%	3.13% (active)	91.2%	75.8%	65.5%	80.5%	9.19% (active)	48.9%	72.1%	
CC(C)OCc1cc(CN2CCN(c3cccc(Cl)c3)CC2)c(O)c2ncccc12	4.08% (active)	-17.1% (active)	-25.3% (active)	19.6%	-0.0543% (active)	-85.2% (active)	-61.2% (active)	-73.3% (active)	-2.34% (active)	
CCOC(=O)c1cc(-c2ccccc2)nc(N)n1	94.9%	119%	84.7%	92%	96.6%	100%	99.9%	101%	111%	
Oc1[nH]c2ccccc2c1/C=c1/cc2c(c(-c3ccc(C(F)(F)F)cc3)n1)=Nc1ccccc1-2	49.4%	20.2%	63.4%	82.7%	34.9%	57.2%	77%	60.5%	52.8%	
FC(F)(F)c1ccc(-c2cnc(Br)nc2NC2CCCCCC2)cc1	73.1%	22.3%	63.2%	42.9%	5.8% (active)	17.9%	14.4%	40.1%	36.1%	
CCCCCCCCCCCCCCCCn1cc[n+](C)c1	9.85% (active)	-100% (active)	-98.6% (active)	-75.9% (active)	-69.7% (active)	-95.2% (active)	-94.6% (active)	-50.4% (active)	-86.2% (active)	
CCOC(=O)c1cc2c(n1Cc1ccccc1)-c1oncc1CC2	65.3%	35.4%	89.2%	86.2%	76.2%	73.5%	75.8%	80.9%	89.8%	
N#C/C(=C/c1cc([N+](=O)[O-])ccc1Cl)C(N)=O	83.4%	80.3%	88.9%	99.7%	88.7%	98.8%	104%	68.8%	105%	
CCCCn1c(=O)[nH]c(N)c(C(c2ccc(Cl)cc2)c2c(N)[nH]c(=O)n(CCCC)c2=O)c1=O	76.9%	24.6%	57.1%	47.9%	32%	-11.3% (active)	41.3%	41.2%	44.7%	
CS(=O)(=O)Nc1ccc([N+](=O)[O-])cc1Oc1ccccc1	104%	99.9%	110%	104%	95.4%	84.2%	89.8%	88.2%	118%	
COc1ccc(OC)c([N+](=O)[O-])c1C=O	104%	55.6%	85.8%	101%	92.9%	96.1%	100%	83.4%	103%	
Cc1cc(O)c(C2=NN(c3ccc(S(N)(=O)=O)cc3)C(c3ccc(N(C)C)cc3)C2)c(C)c1Cl (configuration not stated)	80.5%	52.7%		107%	13.6%	79.6%	64.8%	82.8%	90.2%	78.3%
COC(=O)[C@]12CC[C@@H](C)[C@H](C)[C@@H]1C1=CC[C@@H]3[C@@]4(C)C/C(=N\O)[C@H](O)[C@@]5(C)COC(=C45)C[C@@]3(C)[C@]1(C)CC2	-92.7% (active)	-92.9% (active)		-66.2% (active)	-81.5% (active)	-97.7% (active)	-57.6% (active)	-71.6% (active)	-60.3% (active)	-96.4% (active)
N=C(N)c1ccc(-c2ccc(-c3cccs3)s2)nc1	12.2%	-20.1% (active)		87.8%	43.7%	68.6%	86.8%	10.5%	83.7%	28%
Nc1cc2c(cc1Cl)-c1ccc(Cl)cc1C2=O	99.7%	97.5%		98.7%	94.2%	108%	95.7%	95.1%	109%	91.1%
CCCCCC(CCC)COC(=O)c1ccc(OC)cc1 (configuration not stated)	99%	101%		112%	84.1%	104%	104%	94.5%	110%	96%
Cc1nnc2c3nnc(-c4ccc(Cl)cc4)n3c3ccccc3n12	97.4%	103%		106%	91.8%	99.7%	97.7%	97.2%	104%	100%
O=C(OCC1OC(n2cc(C(F)(F)F)c(=O)[nH]c2=O)CC1OC(=O)c1ccc([N+](=O)[O-])cc1)c1ccc([N+](=O)[O-])cc1 (configuration not stated)	87%	75.3%		94.5%	71.7%	43.2%	30.7%	64.2%	86.9%	76.1%
Nc1nc2c(nnn2C2CC(O)C(CO)O2)c(=O)[nH]1 (configuration not stated)	41.6%	51.4%		94.3%	26.5%	87%	25%	19.5%	87.5%	54.3%
Cc1ccc(S(=O)(=O)Nc2cccc3[nH]c(C(F)(F)F)nc23)cc1	28.3%	4.99% (active)		39.2%	17.2%	7.01% (active)	36.9%	41.4%	38.4%	29.8%
O=C1NN(c2ccccc2)C(c2cccnc2)=N/C1=C\c1cccnc1	93.9%	97.2%		92.7%	92.1%	91.8%	86.1%	82.9%	116%	102%
N#Cc1ccc(-n2cnc(NC(=O)[C@H]3CCN(C#N)C3)c2)cc1	11.1%	15.6%		35.1%	32%	12.1%	18.8%	16.5%	36.4%	7.35% (active)
COc1ccc(NC(=O)CCn2cnc3c(cc(-c4ccccc4)n3-c3ccccc3)c2=O)cc1	98.6%	102%		57.2%	86.6%	91%	92.4%	66.4%	101%	77.4%
O=C1/C(=C/c2ccc(O)cc2)Cc2ccc(Cl)cc21	89.2%	110%		93.9%	92.6%	79.3%	77.3%	84.2%	114%	
Cc1ccc(NS(=O)(=O)c2ccccc2)c(NS(=O)(=O)c2ccccc2)c1	104%	102%		95.2%	94.6%	104%	87.9%	94.5%	116%	98.6%
COCCOC(=O)NC(=O)Nc1ccc(C(=O)c2ccc(Cl)cc2)cc1	20.9%	11.9%		41.3%	32.1%	5.54% (active)	25.8%	37.2%	62.6%	37.8%
CC(CNC(Cc1ccccc1)c1ccccc1)NC(Cc1ccccc1)c1ccccc1 (configuration not stated)	30.6%	4% (active)		61.7%	40.7%	14.2%	61.4%	-5.75% (active)	64.2%	34.3%
